Results on 7 compounds are retold here after PubChem BioAssay (Tox21).

Values without a mark were called inactive. Inconclusive results are not listed. Active and inactive are the calls of the source. Unless noted, calls come from the whole dose curve.

A short description of assay [1]: qHTS assay to identify small molecule antagonists of the sonic hedgehog signaling (Shh) pathway (AID 1259369). Note: nearly all actives have a fitted effect of over 45% in size. Note: potency is the fitted concentration of half-maximal effect. The gist of the method: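 Gli1 transcriptional reporter (firefly Luc) in NIH/3T3 background, conditioned-medium activated. 24hr exposure, luminescence endpoint.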
Assay [2] concerns the target Estrogen receptor beta (Homo sapiens) (UniProt Q92731). The assay can be described thus: qHTS assay to identify small molecule antagonists of the estrogen receptor beta (ER-beta) signaling pathway (AID 1259378; active = well fitted inhibition curve with a large enough effect in the signal ratio in the repeat runs, not every such curve was filed as active; the % refers to the signal ratio; note: potency is the fitted concentration of half-maximal effect). The gist of the method:
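ER-beta-UAS-bla HEK293T (GripTite) cells in 2% charcoal-stripped FBS medium were preincubated 6 hr at 37C, dosed with compound, then stimulated with 1 nM E2 (final) for 16 hr; beta-lactamase reporter read by B/G FRET fluorescence after 2 hr substrate loading.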

The nature of assay [3]: qHTS assay to identify small molecule agonists of the androgen receptor (AR) signaling pathway in the presence of an antagonist - cell viability counter screen (AID 1259379; active = well fitted curve in the direction sought with a large enough effect in the repeat runs; an effect the other way counts as inactive or inconclusive;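 note: MDA-kb2 human breast cancer cells carrying an MMTV luciferase reporter; series mostly up to about 92 µM; nearly all actives have a fitted effect of over 25% in size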). The gist of the method: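 Counter screen for cell viability run in parallel with the AR agonist-mode luciferase assay. MDA-kb2 cells were co-treated with nilutamide (3.0uM final) and compounds, then incubated 16 hr at 37C, and CellTiter-Fluor fluorescence was measured.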

Assay [4] is described as follows: qHTS assay to identify small molecule agonists of the estrogen receptor beta (ER-beta) signaling pathway - cell viability counter screen (AID 1259380; active = well fitted curve in the direction sought with a large enough effect in the repeat runs; an effect the other way counts as inactive or inconclusive; note: nearly all actives have a fitted effect of over 30% in size; note: potency is the fitted concentration of half-maximal effect). An outline of the steps:
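In this qHTS counter screen, HEK293T cells carrying an ER-beta/UAS beta-lactamase reporter, grown in 2% charcoal-stripped FBS, received compound for 16 hr; ATP-based CellTiter-Glo luminescence was then read after 30 min at room temperature.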

Assay [5] can be described thus: qHTS assay to identify small molecule antagonists of the estrogen receptor beta (ER-beta) signaling pathway - cell viability counter screen (AID 1259382; active = well fitted curve in the direction sought with a large enough effect in the repeat runs; an effect the other way counts as inactive or inconclusive; note: series mostly up to about 92 µM; nearly all actives have a fitted effect of over 55% in size). The gist of the method: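 HEK293T ER-beta-UAS-bla, 2% charcoal-stripped FBS; compounds + 1nM E2 16 hr 37C; CellTiter-Glo luminescence, 30 min RT.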
Assay [6] is described as follows: qHTS assay to identify small molecule agonists or antagonists of the thyroid stimulating hormone receptor (TSHR) signaling pathway - wild type cell line counter screen (AID 1259384). An outline of the steps: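 Wild-type HEK293 cells were plated 18 h at 37 C/5% CO2, pin-dosed with compound plus Ro20-1724 medium, held 30 min at room temperature, then given cAMP-d2 and anti-cAMP-cryptate; fluorescence was read after 1 h. Fifteen concentrations, triplicate.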

Assay [7] addresses Thyrotropin receptor (Homo sapiens) (UniProt P16473). The assay can be described thus: qHTS assay to identify small molecule antagonists of the thyroid stimulating hormone receptor (TSHR) signaling pathway (AID 1259385). Note: nearly all actives have a fitted effect of over 20% in size. The gist of the method:
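TSHR-HEK293 cells were plated and held 18 h at 37C/5% CO2, then given compound plus Ro20-1724 and stimulated with TSH at 1.5 ng/mL final. After 30 min at room temperature, cAMP was detected with cAMP-d2/anti-cAMP-cryptate (1 h) by fluorescence.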

Assay [8] in a line: qHTS assay to identify small molecule agonists of the estrogen receptor alpha (ER-alpha) signaling pathway in the presence of an antagonist - cell viability counter screen (AID 1259386; active = well fitted curve in the direction sought with a large enough effect in the repeat runs; an effect the other way counts as inactive or inconclusive;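 note: series mostly up to about 92 µM; cells exposed to compounds for 22 h at 37 °C before the viability read; nearly all actives have a fitted effect of over 30% in size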). The gist of the method: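 Steps: 5-day stripped-FBS culture; seed and incubate 24hr; add ICI-182,780 (10.0nM final); pin 15-point compound titration; incubate 22hr at 37C; add CellTiter-Fluor at 21hr; read fluorescence.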

The target in assay [9] is Progesterone receptor (Homo sapiens) (UniProt P06401). The assay can be described thus: qHTS assay to identify small molecule agonists of the progesterone receptor (PR) signaling pathway (AID 1346784). Note: nearly all actives have a fitted effect of over 30% in size. An outline of the steps:
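Reporter assay, GripTite PR-UAS-bla HEK 293T cells: 16 hr exposure to DMSO-dissolved compounds at 37C, 5% CO2, in steroid-depleted (2% charcoal-stripped FBS) medium; beta-lactamase measured by FRET fluorescence.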

For assay [10] the target is unchanged. The experiment in a line: qHTS assay to identify small molecule antagonists of the progesterone receptor (PR) signaling pathway (AID 1346795; active = well fitted inhibition curve with a large enough effect in the signal ratio in the repeat runs, not every such curve was filed as active; the % refers to the signal ratio; note: potency is the fitted concentration of half-maximal effect). The gist of the method: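 Stimulus R5020 at 1 nM final; cells HEK293T PR-UAS-bla; medium with 2% charcoal-stripped FBS; compound exposure 16 hr at 37C, 5% CO2; detection by FRET beta-lactamase substrate, 2 hr, room temperature.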

Assay [11] is described as follows: qHTS assay to identify small molecule antagonists of the progesterone receptor (PR) signaling pathway - cell viability counter screen (AID 1346798; active = well fitted curve in the direction sought with a large enough effect in the repeat runs; an effect the other way counts as inactive or inconclusive; note: series mostly up to about 92 µM; nearly all actives have a fitted effect of over 50% in size). An outline of the steps: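 In the same plates used for the beta-lactamase readout, cell viability of compound- and R5020-treated PR-UAS-bla HEK293T cells (16 hr, 37C) was assessed by CellTiter-Glo luminescence.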

A short description of assay [12]: qHTS assay to identify small molecule agonists of the progesterone receptor (PR) signaling pathway - cell viability counter screen (AID 1346799). Note: nearly all actives have a fitted effect of over 45% in size. The gist of the method:
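Multiplexed viability read: CellTiter-Glo luminescence, 30 min RT, following LiveBLAzer FRET measurement on PR-UAS-bla HEK293T cells exposed to compounds 16 hr.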

Assay [13] can be described thus: qHTS assay to identify small molecule antagonists of the TGF-beta/Smad signaling pathway - cell viability counter screen (AID 1346824; active = well fitted curve in the direction sought with a large enough effect in the repeat runs; an effect the other way counts as inactive or inconclusive; note: nearly all actives have a fitted effect of over 50% in size). The gist of the method: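 SBE-bla HEK 293T cells were plated overnight at 37 C, then given compounds in DMSO plus TGF-beta1 (added as 0.25 ng/mL solution) for 5 hr. After the bla read, CellTiter-Glo was added to the same wells and luminescence read after 30 min at room temperature.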

Assay [14] in a line: qHTS assay to identify small molecule agonists of the TGF-beta/Smad signaling pathway - cell viability counter screen (AID 1346829; active = well fitted curve in the direction sought with a large enough effect in the repeat runs; an effect the other way counts as inactive or inconclusive; note: top concentration of the series differs between compounds; nearly all actives have a fitted effect of over 45% in size). An outline of the steps: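 Tox21 qHTS format: SBE-bla HEK 293T cells treated with DMSO-dissolved compounds for 5 hr; CellTiter-Glo luminescence after 30 min at room temperature.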
A short description of assay [15]: qHTS assay to identify small molecule agonists of the TGF-beta/Smad signaling pathway (AID 1346859; active = well fitted activation curve with a large enough effect in the signal ratio in the repeat runs, not every such curve was filed as active; the % refers to the signal ratio; note: series mostly up to about 77 µM). An outline of the steps: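 Screening used HEK 293T SBE-bla cells at 4,000/well. Test agents: 5 hr, 37 C. Detection: FRET substrate, 2 hr RT, then excitation 405 nm with emissions at 460 and 530 nm.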
Assay [16] has as its target Estrogen receptor (Homo sapiens) (UniProt P03372). The experiment in a line: qHTS assay to identify small molecule agonists of the estrogen receptor alpha (ER-alpha) signaling pathway in the presence of an antagonist (AID 1259383). Note: top concentration of the series differs between compounds; nearly all actives have a fitted effect of over 15% in size. The gist of the method:
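ER-alpha agonism measured under antagonist challenge: 10.0nM ICI-182,780 (final) plus compound, 15 concentrations, 22hr, VM7Luc4E2 ERE-luciferase cells. Read by luminescence.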

Assay [17] concerns the target Thyrotropin-releasing hormone receptor (Homo sapiens) (UniProt P34981). The experiment in a line: qHTS assay to identify small molecule antagonists of the thyrotropin-releasing hormone receptor (TRHR) signaling pathway (AID 1346877; active = well fitted inhibition curve with a large enough effect in the repeat runs, not every such curve was filed as active; note: series mostly up to about 51 µM). An outline of the steps:
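Human TRHR in HEK293 cells; inhibition of the intracellular calcium rise triggered by 1 nM TRH was followed by fluorescence over 3 min. Compounds were run at 15 concentrations, three replicates each.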

Assay [18] has the same target. The assay can be described thus: qHTS assay to identify small molecule agonists of the thyrotropin-releasing hormone receptor (TRHR) signaling pathway (AID 1346891). Note: series mostly up to about 58 µM. An outline of the steps: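 Readout was intracellular calcium fluorescence in TRHR-Hek293 cells. Cells were incubated 18 h, dye-loaded 2 h at 37 °C, and treated with compound in agonist mode.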
The target in assay [19] is Androgen receptor (Homo sapiens) (UniProt P10275). The assay can be described thus: qHTS assay to identify small molecule agonists of the androgen receptor (AR) signaling pathway in the presence of an antagonist (AID 1259381). Note: nearly all actives have a fitted effect of over 15% in size. The gist of the method: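 AR antagonist background: nilutamide 3.0uM final. Cell line: MDA-kb2, MMTV-driven luciferase, responsive to both AR and GR. Exposure 16hr, 37C, no CO2; ONE-Glo luminescence.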
Sequence of Androgen receptor (Homo sapiens) (P10275 whole entry, looked up): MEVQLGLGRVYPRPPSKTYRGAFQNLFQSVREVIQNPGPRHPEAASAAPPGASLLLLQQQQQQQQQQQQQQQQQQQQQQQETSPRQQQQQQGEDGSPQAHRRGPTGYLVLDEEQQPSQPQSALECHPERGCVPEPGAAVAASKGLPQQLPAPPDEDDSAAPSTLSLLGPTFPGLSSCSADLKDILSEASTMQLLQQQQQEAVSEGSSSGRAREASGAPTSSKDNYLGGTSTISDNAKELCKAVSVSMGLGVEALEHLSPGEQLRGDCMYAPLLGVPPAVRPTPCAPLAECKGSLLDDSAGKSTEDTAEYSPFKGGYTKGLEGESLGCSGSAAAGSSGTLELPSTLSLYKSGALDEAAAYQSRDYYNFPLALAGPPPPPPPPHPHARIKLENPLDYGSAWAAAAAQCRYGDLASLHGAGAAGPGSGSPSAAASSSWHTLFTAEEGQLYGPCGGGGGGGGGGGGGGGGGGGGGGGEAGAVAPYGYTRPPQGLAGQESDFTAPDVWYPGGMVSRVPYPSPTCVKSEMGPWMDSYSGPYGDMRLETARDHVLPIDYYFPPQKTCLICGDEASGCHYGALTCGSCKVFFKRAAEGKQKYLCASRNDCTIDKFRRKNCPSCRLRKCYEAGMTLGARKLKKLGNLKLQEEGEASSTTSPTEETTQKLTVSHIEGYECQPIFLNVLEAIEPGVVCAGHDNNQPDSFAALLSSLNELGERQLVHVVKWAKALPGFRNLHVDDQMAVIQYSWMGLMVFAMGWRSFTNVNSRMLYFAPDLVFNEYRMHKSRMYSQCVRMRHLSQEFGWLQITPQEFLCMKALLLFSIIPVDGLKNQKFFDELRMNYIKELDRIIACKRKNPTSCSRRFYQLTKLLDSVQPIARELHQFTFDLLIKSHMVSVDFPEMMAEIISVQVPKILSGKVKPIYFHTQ

Sequence of Thyrotropin-releasing hormone receptor (Homo sapiens) (P34981 whole entry, looked up): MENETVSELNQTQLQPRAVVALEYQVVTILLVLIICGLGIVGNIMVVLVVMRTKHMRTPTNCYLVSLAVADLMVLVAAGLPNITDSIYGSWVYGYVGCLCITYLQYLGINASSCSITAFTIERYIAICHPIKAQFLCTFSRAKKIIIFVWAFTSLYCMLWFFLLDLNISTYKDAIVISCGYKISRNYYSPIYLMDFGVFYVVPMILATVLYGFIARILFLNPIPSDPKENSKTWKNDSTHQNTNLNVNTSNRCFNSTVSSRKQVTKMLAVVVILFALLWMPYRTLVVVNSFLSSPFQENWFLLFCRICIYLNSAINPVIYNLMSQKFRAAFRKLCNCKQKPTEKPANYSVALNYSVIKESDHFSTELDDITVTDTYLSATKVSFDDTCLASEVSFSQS
Sequence of Thyrotropin receptor (Homo sapiens) (P16473 whole entry, looked up): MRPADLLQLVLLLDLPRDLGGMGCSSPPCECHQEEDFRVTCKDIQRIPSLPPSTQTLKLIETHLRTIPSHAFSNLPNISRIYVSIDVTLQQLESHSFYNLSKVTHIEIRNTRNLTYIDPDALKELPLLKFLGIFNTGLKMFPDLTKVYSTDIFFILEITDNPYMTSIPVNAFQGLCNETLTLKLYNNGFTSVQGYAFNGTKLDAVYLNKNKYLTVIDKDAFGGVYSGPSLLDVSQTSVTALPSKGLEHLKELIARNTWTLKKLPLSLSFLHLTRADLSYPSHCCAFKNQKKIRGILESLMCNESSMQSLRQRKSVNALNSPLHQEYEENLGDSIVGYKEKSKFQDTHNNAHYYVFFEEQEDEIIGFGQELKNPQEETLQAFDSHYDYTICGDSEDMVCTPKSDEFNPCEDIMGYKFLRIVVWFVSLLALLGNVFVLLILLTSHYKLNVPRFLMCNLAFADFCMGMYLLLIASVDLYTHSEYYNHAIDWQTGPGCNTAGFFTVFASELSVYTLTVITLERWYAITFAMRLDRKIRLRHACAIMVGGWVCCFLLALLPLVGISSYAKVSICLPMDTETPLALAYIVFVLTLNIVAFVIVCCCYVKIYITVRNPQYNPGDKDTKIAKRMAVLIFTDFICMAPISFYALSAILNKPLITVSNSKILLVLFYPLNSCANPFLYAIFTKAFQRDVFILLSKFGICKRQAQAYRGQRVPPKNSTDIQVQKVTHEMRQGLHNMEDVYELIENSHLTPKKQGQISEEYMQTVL
Sequence of Estrogen receptor (Homo sapiens) (P03372 whole entry, looked up): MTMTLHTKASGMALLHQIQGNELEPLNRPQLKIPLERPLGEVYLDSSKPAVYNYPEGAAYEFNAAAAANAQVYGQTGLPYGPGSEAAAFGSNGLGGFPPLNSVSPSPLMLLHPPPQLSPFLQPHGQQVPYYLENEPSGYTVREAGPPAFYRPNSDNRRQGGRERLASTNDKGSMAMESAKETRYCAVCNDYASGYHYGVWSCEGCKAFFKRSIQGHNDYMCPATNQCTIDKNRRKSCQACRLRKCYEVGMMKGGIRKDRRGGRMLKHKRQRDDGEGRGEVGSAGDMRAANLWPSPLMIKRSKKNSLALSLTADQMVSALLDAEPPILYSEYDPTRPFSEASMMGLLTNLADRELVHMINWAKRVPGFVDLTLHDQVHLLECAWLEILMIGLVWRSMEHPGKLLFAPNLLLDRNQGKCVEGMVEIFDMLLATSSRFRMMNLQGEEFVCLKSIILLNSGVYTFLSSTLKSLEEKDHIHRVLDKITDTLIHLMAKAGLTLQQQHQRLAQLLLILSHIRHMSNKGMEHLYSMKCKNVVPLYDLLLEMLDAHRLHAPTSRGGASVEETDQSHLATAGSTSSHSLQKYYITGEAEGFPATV
Sequence of Estrogen receptor beta (Homo sapiens) (Q92731 whole entry, looked up): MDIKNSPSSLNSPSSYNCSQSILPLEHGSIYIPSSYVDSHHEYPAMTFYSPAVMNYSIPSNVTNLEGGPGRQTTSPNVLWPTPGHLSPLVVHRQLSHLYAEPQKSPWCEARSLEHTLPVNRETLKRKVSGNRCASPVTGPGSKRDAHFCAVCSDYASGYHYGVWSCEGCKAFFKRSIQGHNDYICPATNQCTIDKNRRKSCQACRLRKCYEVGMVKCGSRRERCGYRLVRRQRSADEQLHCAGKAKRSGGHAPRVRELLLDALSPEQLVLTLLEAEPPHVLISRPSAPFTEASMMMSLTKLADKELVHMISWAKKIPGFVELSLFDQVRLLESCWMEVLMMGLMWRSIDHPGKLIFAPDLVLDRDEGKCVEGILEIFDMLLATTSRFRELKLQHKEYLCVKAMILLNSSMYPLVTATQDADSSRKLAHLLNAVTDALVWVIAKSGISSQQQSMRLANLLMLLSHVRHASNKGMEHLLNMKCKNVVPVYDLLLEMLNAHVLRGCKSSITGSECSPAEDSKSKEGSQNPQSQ
Sequence of Progesterone receptor (Homo sapiens) (P06401 whole entry, looked up): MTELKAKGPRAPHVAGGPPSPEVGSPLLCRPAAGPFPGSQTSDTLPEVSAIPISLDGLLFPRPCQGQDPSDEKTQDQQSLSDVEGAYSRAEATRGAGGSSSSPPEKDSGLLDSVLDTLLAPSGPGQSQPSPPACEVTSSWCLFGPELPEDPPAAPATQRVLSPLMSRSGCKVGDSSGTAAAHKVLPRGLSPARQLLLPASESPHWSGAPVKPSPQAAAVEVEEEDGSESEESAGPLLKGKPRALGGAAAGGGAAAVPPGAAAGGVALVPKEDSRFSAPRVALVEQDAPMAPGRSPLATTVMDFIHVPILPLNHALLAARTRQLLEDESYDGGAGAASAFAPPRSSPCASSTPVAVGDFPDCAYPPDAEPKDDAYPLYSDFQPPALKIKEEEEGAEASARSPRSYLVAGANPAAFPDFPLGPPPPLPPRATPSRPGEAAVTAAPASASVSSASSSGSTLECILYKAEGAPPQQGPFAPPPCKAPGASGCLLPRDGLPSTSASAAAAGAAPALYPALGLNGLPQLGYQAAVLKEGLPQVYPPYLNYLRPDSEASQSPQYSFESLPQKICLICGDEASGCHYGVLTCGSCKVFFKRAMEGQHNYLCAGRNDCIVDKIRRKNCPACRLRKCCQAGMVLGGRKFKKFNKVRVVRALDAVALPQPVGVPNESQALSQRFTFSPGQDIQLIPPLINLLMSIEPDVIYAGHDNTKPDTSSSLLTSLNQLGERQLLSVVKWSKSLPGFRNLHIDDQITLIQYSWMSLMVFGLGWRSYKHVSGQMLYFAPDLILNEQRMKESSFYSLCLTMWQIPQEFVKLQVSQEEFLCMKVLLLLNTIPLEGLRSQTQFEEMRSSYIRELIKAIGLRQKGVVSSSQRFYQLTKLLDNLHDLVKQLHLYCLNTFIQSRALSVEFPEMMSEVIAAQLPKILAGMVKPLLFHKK

Take `CCCCO`: the Potency result in [1], in [2], in [3], in assay [4], in [5] and in assay [6] was “inactive” throughout. The Potency result in assay [7], in assay [8], in assay [9], in [10], in assay [11] and in assay [12] was “inactive” throughout. The Potency result in assay [13] and in assay [15] was “inactive” throughout. Besides, the outcome in [14] was inactive.
Take `O[C@@H](COc1cccc2ncccc12)CN1CCN(C2c3ccccc3[C@@H]3[C@H](c4ccccc42)C3(F)F)CC1` (some centres not stated): the Potency is 13.3 µM (active) in assay [1], 16.8 µM (active) in assay [2] and 26.6 µM (active) in assay [4]. Besides, the Potency entry in assay [3], in assay [16], in assay [6], in assay [7], in assay [9] and in [11] was “inactive” in each case. The Potency result in assay [13], in [15] and in assay [18] was “inactive” in each case. Also, the call in assay [14] and in [17] was inactive.
In the case of `O=C(OCCCCCCOC(=O)c1ccccc1)c1ccccc1`, in assay [1], the Potency is 27.3 µM (active). For the same compound, the Potency result in [3], in assay [4], in assay [5], in assay [16], in [6] and in assay [7] was “inactive” each time. In addition, the Potency entry in [8], in assay [15] and in assay [18] was “inactive” throughout. The result in [14] and in [17] was inactive.
Take `CC(CC=O)c1ccccc1` (configuration not stated): in assay [1], the Potency was 54.5 µM (active). Besides, the Potency entry in assay [2], in assay [3], in [4], in assay [16], in assay [6] and in [7] was “inactive” in each case. In addition, the Potency result in [8], in assay [9], in assay [13], in assay [15] and in assay [18] was “inactive” throughout. In addition, the compound was called inactive in assay [14] and in [17].
`CN(C)c1ccc(C(c2ccccc2)c2ccc(N(C)C)cc2)cc1`: the values for the Potency in [1], in [4] and in [10] were 3.06 µM (active), 17.2 µM (active) and 13.7 µM (active), respectively. The Potency entry in assay [3], in assay [19], in [6], in assay [7], in assay [8] and in assay [9] was “inactive” each time. Further, the Potency result in [12], in assay [13], in assay [15] and in assay [18] was “inactive” throughout. For the same compound, the compound was called inactive in assay [14] and in assay [17].
`CCOC(=O)Cc1cccc2ccccc12`: the Potency entry in [1], in assay [3], in assay [4], in [5], in assay [16] and in assay [6] was “inactive” throughout. Moreover, the Potency entry in [7], in assay [8], in assay [9], in assay [10], in [11] and in assay [12] was “inactive” in each case. The Potency entry in assay [15] and in assay [18] was “inactive” throughout. Further, the outcome in [14] and in assay [17] was inactive.
For the compound `COc1ccc2cccc(CCNC(C)=O)c2c1`, the Potency result in [1], in assay [2], in [3], in [19], in [5] and in assay [16] was “inactive” each time. The Potency entry in assay [8], in assay [9], in [10], in [11], in assay [12] and in assay [13] was “inactive” in each case. Further, the Potency entry in [15] and in [18] was “inactive” in each case. Moreover, the result in assay [14] and in assay [17] was inactive.
